# An excerpt weighted towards active compounds, which were near 2.4% of everything screened.
# TGFb inhibitor: TGF-b pathway inhibition | HepG2 CAGA-GFP TGF-b/SMAD3 reporter, GFP fluorescence, 18 h; TGF-beta stimulated, 500 pg/mL final | Potency, µM (highest dose often 46.1 µM), for inactives: at the highest dose activity, negative = inhibition, actives largely listed as inhibitors | actives 1.2% (n = 410,000); further: on the % scale 0 is the no-effect control and ±100 the full control effect; nearly all actives have a fitted effect of over 65% in size
#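 Using HEPG2 CAGA-GFP reporter cells at 1000 cells/well, we pinned test compounds, stimulated with recombinant TGF-beta (500 pg/mL final) and measured total well GFP after 18 h.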
# Anesthetic bind: candidate novel general anesthetic via apoferritin binding | Potency, µM (highest dose often 77.5 µM), for the others: at the top dose activity change, negative = displacement, hits mostly inhibitors | P02791 | actives 0.074% (n = 350,000) | apoferritin/1-aminoanthracene competitive binding, fluorescence; further: on the % scale 0 is the no-effect control and ±100 the full control effect; nearly all actives have a fitted effect of over 20% in size
# Target sequence (P02791 2-175 limits assumed): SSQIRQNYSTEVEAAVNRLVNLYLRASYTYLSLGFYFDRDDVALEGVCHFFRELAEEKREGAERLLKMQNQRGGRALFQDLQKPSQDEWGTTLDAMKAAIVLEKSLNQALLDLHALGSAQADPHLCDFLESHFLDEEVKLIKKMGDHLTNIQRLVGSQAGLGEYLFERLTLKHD
#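 Apoferritin-based anesthetic binding model; compound displacement of fluorescent 1-AMA measured as endpoint fluorescence after 10 minutes at room temperature, scaled to free-ligand and complex controls.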
# HepG2 tox: kills HepG2 cells in TGF-b inhibitor counter-screen | actives 0.76% (n = 410,000) | HepG2 CAGA-GFP viability, ATP luminescence, 18 h | Potency, µM (titrated, usually from 46.1 µM), for inactives: at the top dose activity change, negative = cytotoxicity, hits mostly cytotoxic
#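 HepG2 CAGA-GFP cells (1000/well, DMEM with 1% FBS) received compound, then TGF-beta at 500 pg/mL final, and were incubated 18 hours at 37 degrees C. Viability was read by CellTiter-Glo luminescence. Media-only wells were set as complete cell-killing and DMSO as no toxicity.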
# ATXN2 expr inh: inhibitors of ATXN2 expression; actives 0.72% (n = 360,000); Potency, µM (highest dose often 57 µM), without a hit: top-dose activity change, negative = inhibition, usual class: inhibitors; HEK-293 ATXN2-luciferase reporter, luminescence, 24 h; AID 1745845; further: on the % scale 0 is the no-effect control and ±100 the full control effect; nearly all actives have a fitted effect of over 55% in size
#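 qHTS (up to 57 uM final) was run with 24 h compound exposure of reporter cells at 37 °C. Each well was multiplexed: SteadyGlo luminescence measured ATXN2-luciferase expression after a fluorogenic Gly-Phe-AFC viability readout (25 uM final).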
# ATXN viability: cell viability loss in ATXN counter-screen; S2 cells (HEK-293 line with an ATXN2-luciferase reporter) viability, CellTiter-Fluor protease fluorescence, 24 h; Potency, µM (series often up to 56.7 µM), actives largely listed as cytotoxic; actives 0.49% (n = 400,000); AID 651635; further: nearly all actives have a fitted effect of over 40% in size
# * = called active by the depositor; i = inactive; ? = inconclusive; nt = no result shown; [ ] = dose if it differs, or a comment. The call rests on the fitted dose curve; in most records, active means well fitted curve in the direction sought with a large enough effect; inconclusive means small, poorly fitted or top-dose-only effect, or another doubt; inactive means no such curve, though single readings can be large; an effect the other way counts as inactive or inconclusive. Potency means the concentration at half of the fitted maximal effect.
SMILES,TGFb inhibitor,Anesthetic bind,HepG2 tox,ATXN2 expr inh,ATXN viability
CCC(=O)OCCNc1cc(Sc2nccn2C)c2nonc2c1[N+](=O)[O-],11µM*,-2%,-124%,?,nt
Cc1[nH]n2c(=O)cc(-c3ccc([N+](=O)[O-])cc3)nc2c1-c1ccccc1,?,nt,-56%,20µM*,?
CC(C)=NO[C@@H](C)c1cn([C@H](CO)Cc2ccccc2)nn1,nt,2%[15.3 µM],nt,nt,nt
O=C(CCc1ccccc1)NC(NC(=S)Nc1ccc(Cl)cc1)C(Cl)(Cl)Cl (stereo not drawn),-3%,-3%,-95%,32µM*,nt
COc1ccc(-c2c[n+](CC(=O)OC3CC(C)CCC3C(C)C)c3n2CCC3)cc1 (stereo not drawn),20µM*,-18%,-31%,?,?
O=C(C1=C[C@H](C2CCCCC2)C[C@H](OCc2ccc(CO)cc2)O1)N1CCN(Cc2ccc3c(c2)OCO3)CC1,?,33%,-11%,?,?
Cc1ccc(S(=O)(=O)Nc2ccc(-c3csc(-c4ccccc4)n3)cc2)cc1,?,-5%,13µM*,-4%,?
Cc1ccccc1Cn1c(CN2CCC(C(=O)NCc3cccnc3)CC2)cc2ccccc21,16µM*,-11%,-45%,?,nt
Cc1cccc(OCCn2nnc3sc4c(c3c2=O)CCCC4)c1,2%,?,-22%,26%,i
COc1ccc(-c2cc(=O)c3c(O)cc(O)c(-c4cc(-c5cc(=O)c6c(O)cc(OC)cc6o5)ccc4OC)c3o2)cc1,nt,-12%,nt,nt,nt
COc1ccc(COc2cc(-c3cccc(OC)c3)nc3ccc(NC(C)=O)cc23)cc1,3%,-13%,-7%,-1%,i
Nc1nc2ccccc2n1S(=O)(=O)c1ccc([N+](=O)[O-])cc1,13µM*,nt,-85%,-2%,i
COC(=O)C/C=C\[C@H](C)[C@@H](OCc1ccccc1Br)C(C)C,nt,-3%[15.3 µM],nt,nt,nt
O=C(/C=C/c1cccnc1)/C=C/c1cccnc1,3.5µM*,7%,6.3µM*,?,?
O=C1C(Cl)=C(NC(=O)c2ccccc2)C(=O)C(Cl)=C1NC(=O)c1ccccc1,11µM*,-1%,-31%,?,?
CCc1cccc2c1NC(=O)C21N2CCCC2C(C(=O)c2ccc3ccccc3c2)C12C(=O)Nc1ccccc12 (stereo not drawn),?,-9%,-25%,7%,?
CCn1nc(-c2ccccc2)c(-c2ccccc2)c(C(=O)Nc2nc(C)c(C(C)=O)s2)c1=O,0%,-17%,-3%,nt,nt
Cn1nnnc1Sc1ncnc2scc(-c3ccc(-c4ccccc4)cc3)c12,?,nt,-54%,?,?
CCc1ccc(C2NC(=O)c3[nH]nc(-c4cccc(OC)c4)c32)cc1 (stereo not drawn),?,-5%,-54%,?,?
COc1cccc(/C=N/NC(=O)Cn2nc(C)c([N+](=O)[O-])c2C)c1O,-6%,-6%,-33%,16µM*,?
CS(=O)(=O)N(CC(=O)N1CCCCCC1)c1cccc([N+](=O)[O-])c1,-12%,-8%,-1%,-7%,i
COc1ccc(S(=O)(=O)N2CCCCCC2)cc1NC(=O)CCCOc1ccccc1,3%,nt,-1%,nt,i
O=C(CCl)N(CCc1ccccc1)CCc1ccccc1,?,-11%,18µM*,?,?
CC(C)(C)CC(C)(C)N=C1Nc2ccccc2N[C@]12C[C@H]1CCCC(=O)N3CC[C@@H](C2)[C@@H]13,?,nt,-24%,nt,nt
Nc1c(Cl)cc(C2=NCCn3nc4cc([N+](=O)[O-])ccc4c32)cc1Cl,29%,nt,-13%,-8%,i
SMILES,TGFb inhibitor,Anesthetic bind,HepG2 tox,ATXN2 expr inh,ATXN viability
COc1cc(C)c(NC(=O)Cc2ccsc2)cc1OC,?,-10%,1%,1%,i
O=C(CCN1CCN(c2ccccc2)CC1)NNC(=S)Nc1ccccc1Cl,-1%,-6%,6%,-23%,i
CCOC(=O)c1c(C(F)(F)C(F)(F)C(F)(F)C(F)(F)F)n[nH]c1C,?,?,13µM*,-14%,i
CC1CCCCN1C(=O)COC(=O)c1ccc(S(C)(=O)=O)c([N+](=O)[O-])c1 (stereo not drawn),?,nt,7.9µM*,nt,nt
CCOc1cc(CNCCCN2CCOCC2)cc(Br)c1OCC(=O)Nc1cccc(C(F)(F)F)c1,?,-19%,18µM*,22µM*,nt
O=C(O)C=Cc1ccc(Cn2ccnc2)cc1,nt,nt,nt,-1%,nt
Cc1cccc(C)c1-n1nnnc1C(c1ccccc1)N1CCN(C/C=C/c2ccccc2)CC1 (stereo not drawn),?,nt,5%,-20%,i
N#CC(C#N)=C1C=CC=CN1/C(=C\c1ccco1)C(=O)c1ccc(-c2ccccc2)cc1,7.1µM*,-13%,11µM*,?,?
Cc1nn2c(=O)cc(COC(=O)c3cccc(NC(=O)c4ccc(F)cc4)c3)nc2s1,?,26%,0%,nt,nt
COc1cc2c(NC3CCN(C)CC3)nc(N3CCCN(C)CC3)nc2cc1OCCCCN(C)C,?,nt,-12%,nt,nt
CN(C)C(=O)COc1ccccc1C(=O)OCC(=O)Nc1ccc(Oc2ccc(Br)cc2)cc1,-9%,nt,-7%,nt,nt
COc1ccc(OC)c(/C=C/c2cc3ccccc3cn2)c1,?,nt,-22%,nt,nt
CCS(=O)(=O)Nc1ccc2[nH]c(O)c(C(=Nc3ccc(CN4CCCCC4)cc3)c3ccccc3)c2c1,nt,nt,nt,7.7µM*,nt
CC1CCC(NC(=O)CCc2cn(Cc3ccccc3Cl)c3ccccc23)CC1 (stereo not drawn),16µM*,1%,-21%,nt,nt
Cc1cc(N/N=C/c2ccc3c(c2)OCO3)nc2ccccc12,-8%,1%,20µM*,-11%,i
CCOC(=O)N1CCN(C(=O)CSc2nc3c([nH]c4ccccc43)c(=O)n2C)CC1,13µM*,5%,-75%,3%,i
CCN1CCN(Cc2ccc(NC(=O)c3ccc(C)c(NC(=O)c4csc(-c5ccncc5)n4)c3)cc2C(F)(F)F)CC1,?,-14%,16µM*,0%,?
COc1ccc(N2CCN(C(CNS(=O)(=O)c3ccc(OC)c(C)c3)c3ccco3)CC2)cc1 (stereo not drawn),-28%,39%,0%,nt,nt
Oc1ccc(N=Nc2ccccc2)o1,?,0%,13µM*,-19%,?
O=c1n(Cc2cc3c(cc2Cl)OCO3)c(=O)n2n1CC[C@H]1/C(=N\OCc3ccccc3)[C@H]3O[C@@H]3[C@@H](O)[C@@H]12,nt,5%[15.3 µM],nt,nt,nt
COCCCNC(=O)c1ccc2c3c(onc13)-c1ccccc1C2=O,3.2µM*,-15%,-107%,?,nt
O=c1c2cc(Br)ccc2nc(-c2cccc(C(F)(F)F)c2)n1O,?,-13%,14µM*,?,?
